Measured values from ChEMBL document CHEMBL3988442, “University of Dundee, Small-Polar-MMV Screening Library” (2021).

target: T1, Arginase-2, mitochondrial (Homo sapiens) (UniProt P78540); experiment: in vitro enzyme assay to detect the production of urea directly proportional to the activity of Arginase II; format: functional; parameters: scale not given: in the data most compounds retested in dose-response had high values; details: 30 µM
T1 sequence (whole entry): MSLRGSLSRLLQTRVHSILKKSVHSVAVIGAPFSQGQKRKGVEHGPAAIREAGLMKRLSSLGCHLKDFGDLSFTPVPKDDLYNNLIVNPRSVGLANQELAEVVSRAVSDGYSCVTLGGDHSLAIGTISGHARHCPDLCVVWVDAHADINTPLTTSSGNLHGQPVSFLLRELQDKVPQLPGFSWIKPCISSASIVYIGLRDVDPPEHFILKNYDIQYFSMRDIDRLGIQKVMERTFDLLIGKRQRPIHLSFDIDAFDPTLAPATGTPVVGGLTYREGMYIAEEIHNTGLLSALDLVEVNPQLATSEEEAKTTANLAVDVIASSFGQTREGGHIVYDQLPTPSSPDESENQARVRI

Row | SMILES | Percent Effect [%]
1 | CN(Cc1ccco1)[C@@H]1CN(Cc2cccnc2)[C@@H]2CCCO[C@H]12 | 2.7
2 | O=C(NCc1ccccn1)[C@]12COC[C@H]1CN(Cc1ccsc1)C2 | 5.95
3 | O=C1CSC(c2ccccc2)c2c(n(C3CCOCC3)[nH]c2=O)N1 (stereo not drawn) | 5.95
